The values that follow come from PubChem BioAssay (NCI).

Some test systems named below: T-47D breast; BT-549 breast; MDA-MB-435 melanoma; SW-620 colon; MCF7 breast; HCT-116 colon; HCC-2998 colon; KM12 colon.
Assay in all cases: NCI-60 one-dose screen, 48 h (100 = growth as untreated, 0 = no growth, -100 = all killed)
Holding throughout (conditions): 10 µM unless noted

Compounds without any hit were thinned out: in the full panel of roughly 83,000, 20% have a hit.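 Treatment: one concentration, 48 hours, 96-well format. Scoring: percent growth, with anything below 10 considered active.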 A number with no mark means an inactive call. Calls of active or inactive are those of the source.

For `CCN(CC)c1ccc(C2CC(c3cc(OC)c(OC)c(OC)c3)=NN2)cc1` (configuration not stated), the growth in the assay on T-47D breast is 29.9%; with BT-549 breast, -2.69% (active); with MDA-MB-435 melanoma, 21.6%; in the assay with SW-620 colon, 18.4%; in the assay on MCF7 breast, 6.88% (active); with HCT-116 colon it was 9.61% (active). Besides, the growth in the assay with HCC-2998 colon was 21.2%; in the assay with KM12 colon, 11.1%.

For the molecule `Fc1ccc(/C=N/n2c(-c3cc(Cl)cc(Cl)c3Cl)nn(CNc3ccc(Cl)nn3)c2=S)cc1`, the growth with T-47D breast is 86%; in the assay with BT-549 breast, 114%; with MDA-MB-435 melanoma, 97.9%; with SW-620 colon, 112%; in the assay with MCF7 breast, 98.9%; in the assay with HCT-116 colon, 78.1%. The growth with HCC-2998 colon is 107%; with KM12 colon it was 97.3%.

Regarding `Nc1ncnc2c1c(-c1ccc(Oc3ccccc3)cc1)nn2C[C@@H]1SSC[C@H]1O`, the growth with T-47D breast is 3.82% (active); in the assay with BT-549 breast it was 57.9%; with MDA-MB-435 melanoma, 8.48% (active); in the assay with SW-620 colon, 90.4%; in the assay with MCF7 breast, 11.4%; in the assay on HCT-116 colon, 46.4%. The growth with HCC-2998 colon is 88.4%; with KM12 colon, 34.8%.

In the case of `CCC1S/C(=N\N=C(/C)c2cc3ccccc3o2)N(c2ccccc2)C1=O` (configuration not stated), the growth is 85.1% with T-47D breast; 234% in the assay on BT-549 breast; 107% in the assay on MDA-MB-435 melanoma; 106% with SW-620 colon; 162% with MCF7 breast; 80.8% in the assay on HCT-116 colon. Besides, the growth in the assay on HCC-2998 colon was 113%; in the assay on KM12 colon, 114%.

Regarding `CN1CCN(C(=O)/C=C/c2ccc([N+](=O)[O-])o2)CC1`, the growth in the assay on T-47D breast was 110%; in the assay with BT-549 breast, 105%; with MDA-MB-435 melanoma, 72.7%; with SW-620 colon, 82%; with MCF7 breast it was 68.7%; with HCT-116 colon, 81.6%. Further, the growth was 103% with HCC-2998 colon and 83.9% in the assay on KM12 colon.

Take `CC(C)(C)NCC(O)COc1c(Br)c(Br)c(Br)c2c1OC(C)(C)C2` (configuration not stated): the growth with T-47D breast was -26.4% (active); with BT-549 breast it was 32.7%; in the assay with MDA-MB-435 melanoma, -68.6% (active); in the assay on SW-620 colon, -97.5% (active); with MCF7 breast it was -74.2% (active); in the assay on HCT-116 colon, -26.5% (active). The values for the growth in the assay with HCC-2998 colon and with KM12 colon were -74.9% (active) and -80.7% (active), respectively.

Consider `O=C(Nc1ccc(-n2cc(-c3ccncc3)c(-c3ccc(O)c(Cl)c3)n2)cc1)Nc1cccc(Cl)c1Cl`, for which the growth in the assay on T-47D breast was 42.1%; in the assay on BT-549 breast it was 59%; in the assay with MDA-MB-435 melanoma it was 51.3%; with SW-620 colon, 73.7%; in the assay with MCF7 breast, 42.2%; in the assay on HCT-116 colon, 36.8%. Further, the growth in the assay with HCC-2998 colon was 70%; in the assay on KM12 colon, 39.1%.

`COc1cc(NC(C)CCCN2C(=O)c3ccccc3C2=O)c2nccc(C)c2c1OC` (configuration not stated): the growth in the assay on T-47D breast was 78.2%; in the assay with BT-549 breast it was 113%; in the assay with MDA-MB-435 melanoma, 104%; with SW-620 colon, 93.5%; in the assay on MCF7 breast, 40.4%; in the assay with HCT-116 colon, 87.8%. Besides, the growth is 113% in the assay on HCC-2998 colon and 97.4% in the assay with KM12 colon.

For the molecule `COc1ccc(-c2ccc(NC(=O)Nc3cccc(C(F)(F)F)c3)c(C)n2)cc1`, the growth is 26.5% in the assay on T-47D breast; 66.4% in the assay on BT-549 breast; 69.6% in the assay with MDA-MB-435 melanoma; 81% with SW-620 colon; 41.5% with MCF7 breast; 26.9% in the assay with HCT-116 colon. In addition, the growth with HCC-2998 colon is 81.1%; in the assay on KM12 colon, 45.6%.

Turning to `Nc1ncc(-c2ccc3ncnc(Nc4cncc(Cl)c4)c3c2)cn1`, the growth in the assay with T-47D breast was -7.28% (active); in the assay on BT-549 breast it was 64.2%; in the assay on MDA-MB-435 melanoma, 75.1%; with SW-620 colon, 95.8%; with MCF7 breast, 37.8%; in the assay with HCT-116 colon, 82.4%. In addition, the results for the growth with HCC-2998 colon and in the assay on KM12 colon were 79.7% and 82.5%, respectively.

Regarding `COC1=C(OC)C(=O)C=CC1=O`, the growth in the assay with T-47D breast is 99.5%; with BT-549 breast, 94.4%; in the assay on MDA-MB-435 melanoma, 116%; with SW-620 colon it was 77.8%; with MCF7 breast, 94.3%; in the assay on HCT-116 colon, 64.4%. Moreover, the values for the growth in the assay on HCC-2998 colon and in the assay on KM12 colon were 125% and 104%, respectively.

For the molecule `CCCCOc1nc2ccc(Cl)cc2cc1/C=C/C(=O)/C=C/c1ccc(OC)cc1`, the growth in the assay on T-47D breast is 86.8%; with BT-549 breast, 93.6%; in the assay with MDA-MB-435 melanoma, 9.64% (active); with SW-620 colon it was 107%; with MCF7 breast, 30.7%; in the assay on HCT-116 colon, -25.4% (active). In addition, the growth in the assay on HCC-2998 colon was 92.7%; in the assay with KM12 colon it was 84%.

For the molecule `COc1cc(Cn2cc3c(c2)-c2onc(CO)c2CC3)cc(OC)c1OC`, the growth is 93.2% in the assay on T-47D breast; 98.6% in the assay on BT-549 breast; 72% with MDA-MB-435 melanoma; 87% with SW-620 colon; 86.8% in the assay with MCF7 breast; 84% in the assay with HCT-116 colon. In addition, the growth is 101% in the assay with HCC-2998 colon and 90.9% in the assay with KM12 colon.

With `COc1ccccc1N1CCN(CCCOc2ccc(OCCCN3CCN(c4ccccc4OC)CC3)c(C(=O)c3cc(OC)c(OC)c(OC)c3)c2)CC1`, the growth with T-47D breast is 104%; in the assay on BT-549 breast, 96.3%; in the assay with MDA-MB-435 melanoma, 122%; in the assay on SW-620 colon it was 102%; in the assay with MCF7 breast, 95.1%; in the assay on HCT-116 colon it was 111%. Moreover, the growth in the assay with HCC-2998 colon was 107%; with KM12 colon it was 113%.
